Inhibition data for 27 compounds are collected here from PubChem BioAssay AID1626 (SRMLSC, 2009).

Molecules are shown by their SMILES. Out of some 220,000 compounds screened, about 2,000 (0.91%) were called active. About 2% were inconclusive and are not listed. A selection follows. Entries with a potency or affinity are not part of this list. Unmarked numbers belong to inactive results. Cut-off read from the data, not from the text of the source: inconclusive = inhibition above about 80% without an active follow-up result; inactive = below that; test concentration not stated here.

This assay can be described thus: M. tuberculosis H37Rv growth inhibitors, H37Rv strain (AID 1626).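 Note: bacteria incubated seven days before Alamar blue readout; 0% = bacteria only wells and 100% = bacteria with antibiotic wells.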 The note with it: active compounds read high, concentration not given here.
The inhibition is the relative decrease from the control value, in per cent. On to `CCOC(=O)c1cc(-c2ccccc2)sc1NC(=O)C(C)OC(=O)c1ccncc1` (configuration not stated), for which the inhibition is 0.66%.

On to `C=CCSc1nc(C)cc(C(=O)OCC)c1C#N`, for which the inhibition was -3.16%.

On to `COc1ccccc1C(=O)O/N=C(\c1ccccc1)c1ccncc1`, for which the inhibition was 3.28%.

Regarding `CCOC(=O)N/N=C/C=C/c1ccccc1`, the inhibition is -6.43%.

As for `CCOc1cccc(/C=C/C(=O)O)c1`, the inhibition is 4.51%.

For `Oc1csc(Cc2nc(-c3ccc(Br)cc3)cs2)n1`, the inhibition was 38.3%.

For the compound `CNC(=O)c1c(O)c2cccc3c2n(c1=O)CC3`, the inhibition is -2%.

For the compound `O=C(Nc1ccccn1)c1c(O)c2cccc3c2n(c1=O)CCC3`, the inhibition was -3.22%.

With `O=C(NCc1cccnc1)c1c(O)c2cccc3c2n(c1=O)CCC3`, the inhibition was -3.06%.

For `CCCCNC(=O)c1c(O)c2cccc3c2n(c1=O)CCC3`, the inhibition is 3.46%.

With `Cc1cccc(NC(=O)c2c(O)c3cccc4c3n(c2=O)CCC4)n1`, the inhibition is -9.1%.

On to `CCNCCNC(=O)c1c(O)c2cccc3c2n(c1=O)CCC3`, for which the inhibition is 1.67%.

Consider `COc1ccc(-n2cnnc2SCC(=O)Nc2cccnc2Cl)cc1`, for which the inhibition was 2.1%.

As for `O=C(Nc1nccs1)c1ccc(Cl)c(S(=O)(=O)N2CCOCC2)c1`, the inhibition is -20.2%.

As to `CC1C(c2ccccc2)=NNc2nc3c(c(=O)n(C)c(=O)n3C)n21` (configuration not stated), the inhibition is -9.85%.

In the case of `Cc1cccc2c1CC(C)(C)N=C2C1=C(O)CC(C)(C)CC1=O`, the inhibition was 2.19%.

On to `CC(=O)Nc1ccc(NC(=O)CCc2nc3ccccc3c(=O)[nH]2)cc1`, for which the inhibition was 2.86%.

For `COc1ccc(/C=C/C(=O)c2c(O)n(CCC3=CCCCC3)c(=O)[nH]c2=O)cc1OC`, the inhibition was 36.6%.

Take `Cc1cc(C)c(C(=O)/C=C/c2ccc3c(c2)OCO3)c(=O)[nH]1`: the inhibition is -2.72%.

On to `CCCCn1c(O)c(C(CC)=NCc2ccc3c(c2)OCO3)c(=O)[nH]c1=O`, for which the inhibition is -0.92%.

For the compound `O=C(/C=C/c1c[nH]c2ccccc12)c1c(O)n(CCc2ccccc2)c(=O)[nH]c1=O`, the inhibition was 22.5%.

For `Cn1c(N)c(C(=O)/C=C/c2ccccc2)c(=O)[nH]c1=O`, the inhibition was -9.59%.

Turning to `CCCCn1c(O)c(C(C)=NCc2ccc3c(c2)OCO3)c(=O)[nH]c1=O`, the inhibition is 10.3%.

On to `O=c1[nH]c(=O)n(CCc2ccccc2)c(O)c1C=NCc1ccc2c(c1)OCO2`, for which the inhibition was -3.13%.

Take `COc1cc(/C=C/C(=O)CC(=O)/C=C/c2ccc(O)c(OC)c2)ccc1O`: the inhibition is 7.76%.

As to `COc1ccc(CN(C)CC(=O)Nc2sc3c(c2C#N)CCC3)cc1OC`, the inhibition was 3.36%.

`Cc1ccc(/C=N/NC(=O)CCCOc2ccc(Cl)cc2Cl)cc1[N+](=O)[O-]`: the inhibition was -5.05%.
